Data from the supplement of paper PMC10338343.
± gives the standard deviation. Over roughly 8,200 sequences, “pre-steady-state target cleavage rate” has its median near 0.024; the highest 2% begin near 1.3. The sample as a whole holds a higher share of the highest values than the screen did.

System: MIWI (PIWIL1) piRISC loaded with L1MC piRNA (30 nt)
Experiment: pre-steady-state target cleavage rate (min^-1); MIWI and MILI are mouse PIWI proteins and EfPiwi is from a freshwater sponge; tags in brackets are library labels; higher = faster piRNA-guided slicing of the target
Settings: guide: L1MC piRNA 5'p-UAACUAAAUACUAUGCAAGCUGUAGGUCCU
Description: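 Cleave-'n-Seq: a library of target RNAs (target site embedded in constant flanks, ACAGCATTCCGCGTTAGTGATATCCG... 5' flank; DNA-blocked outside the site) at 0.1 nM was incubated with 1 nM active mouse MILI or MIWI piRISC (synthetic 5'-monophosphorylated piRNA guide) with or without 500 nM mouse GTSF1 at 33 °C for 1 min to 16 h. Uncleaved targets were sequenced and normalised to non-target controls, and the pooled three trials were fitted to a burst-and-steady-state model to give the pre-steady-state cleavage rate (min^-1; k3 is constrained to at most 1e-4). Sequence is the target site only; target names encode pairing extent (gX:gY) and contiguous / 1-mismatch / 2-mismatch / bulge geometry. Fits with R² ≤ 0 are excluded.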

[1] = auxiliary factor: 500 nM mouse GTSF1
[2] = auxiliary factor: none (no GTSF1)

Sequence	pre-steady-state target cleavage rate [1]	pre-steady-state target cleavage rate [2]
UGGAGCUACAGCUUGGAUAGUAUUUAGUUA	1.11 ± 0.083	0.0533 ± 0.0083
UCCUCCUACAGCUUGCAAAGUUUUUAGUUA	0.352 ± 0.029	0.0137 ± 0.0033
AGGACCUACUGCUUGGAUAGUAUUUAGUUA	1.34 ± 0.052	0.061 ± 0.0085
UCGACCUACAGCUUGCAUAGUAUUUAGUUU [g2:g28:cont:t1U]	1.75 ± 0.067	0.158 ± 0.033
AGGACCUACAGCUUGCAUUCUAUUUAGUAA	0.262 ± 0.057	0.00441 ± 0.0024
UCGAGCCUACAGCUUGCAUAGUAUUUAGUUA	1.46 ± 0.074	0.0844 ± 0.016
UGGACCUAGAGCUUGCAUAGUAUUUAGAAA	0.296 ± 0.034	0.0101 ± 0.0034
UCCAGCUACAGCUUGGAUAGUAUUUAGUUA	1.31 ± 0.12	0.0456 ± 0.0069
UGGACCUACAGCUUGCUUAGUAUUUAGUAA	1.03 ± 0.073	0.0335 ± 0.0097
UCGAGCUACAGCUUGGAUAGUAUUUAGUUA	1.11 ± 0.086	0.0477 ± 0.0076
UCCUGGAACAGCUUGCUUAGUAUUUAGUUA	1.14 ± 0.053	0.0404 ± 0.0098
UGGACGUACAGCUUGCAUAGUAUUUAGUUA	1.26 ± 0.051	0.0691 ± 0.012
AGGACCUUCAGCUUGCAUAGUAUAUAGUUA	0.827 ± 0.057	0.0427 ± 0.009
UCCACCUACAGCUUCGCAUAGUAUUUAGUUA	0.911 ± 0.056	0.0118 ± 0.0027
UCCACCUACAGCUUGCAUAGUAAAUAGUUA	0.426 ± 0.039	0.00722 ± 0.0018
UCCUGGUACAGCUUGCAUAGUAGUUAGUUA	0.433 ± 0.051	0.0224 ± 0.0045
UGGACCUACAGCUUGCAUAGUAUGUAGUUA	0.332 ± 0.041	0.0171 ± 0.0041
UCCUGGUCACAGCUUGCAUAGUAUUUAGUUA	0.818 ± 0.034	0.0939 ± 0.022
UCGACCUACAGCUUGCAUAGUAUUUAGUUC [g2:g28:cont:t1C]	1.22 ± 0.045	0.0714 ± 0.013
AGGACCUGACAGCUUGCAUAGUAUUUAGUUA	1.17 ± 0.07	0.067 ± 0.011
AGGACCUACAUGCUUGCAUAGUAUUUAGUUA	0.767 ± 0.056	0.0684 ± 0.013

Sequence	pre-steady-state target cleavage rate [1]	pre-steady-state target cleavage rate [2]
UGGACCCUACAGCUUGCAUAGUAUUUAGUUA	1.42 ± 0.074	0.0808 ± 0.015
AGGACGAUCAGCUUGCAUAGUAUUUAGAAA	0.384 ± 0.061	0.0104 ± 0.0037
UCCACCUCCAGCUUGCAUAGUAUUUAGUUA	0.89 ± 0.033	0.0442 ± 0.0078
UGGACCUACAGCAAGCAUAGUAUUUAGAAA	0.271 ± 0.031	
UCGACCUACACUUGCAUAGUAUUUAGUUA	1.09 ± 0.045	0.0331 ± 0.0076
UCCACUUACAGCUUGCAUAGUAUUUAGUUA	1.17 ± 0.034	0.0668 ± 0.0094
UGGACCUACAGCUUGCAUAGUAUUUAGUUG [g2:g29:cont:t1G]	0.456 ± 0.037	0.0555 ± 0.01
UCGACCUACAGCUUGCUUAGUAUUUUCAAA	0.329 ± 0.048	
UCGACCUACAGCUUGCAUAGUAUUUAGUUUA	1.27 ± 0.058	0.0631 ± 0.0099
UCCUGCUACAGCUUGGUUAGUAUUUACAAA	0.0104 ± 0.0047	
UGGACCUUCAGGUUGCAUAGUAUUUAGUUA	1.14 ± 0.099	0.0476 ± 0.01
UCCUGCUACAGCAUGCAUAGUAUUUAGUAA	0.655 ± 0.063	0.00614 ± 0.0024
UCCUGGAUCAACUUGCAUAGUAUUUAGUUA	1.01 ± 0.051	0.0248 ± 0.0054
UGGACCUACAGCUUGCAUAGAAUUUACAAA	0.29 ± 0.062	
UCCUGCUACAGCUUGCAUAGUCAUUUAGUUA	0.0744 ± 0.02	0.00362 ± 0.0031
UCGACCUACAGUUUGCAUAGUAUUUAGUUA	1.37 ± 0.054	0.0619 ± 0.0092
UGGACCUACAGCUUGCAUAGUAUUUAGUUA [g2:g29:cont:t1A]	1.61 ± 0.09	0.0718 ± 0.013
UCGACCUACACGCUUGCAUAGUAUUUAGUUA	1.23 ± 0.063	0.0454 ± 0.0074
UCCACCUACUCGUUGCAUAGUAUUUAGUAA	0.406 ± 0.031	0.00745 ± 0.0019
UCGACGUUCAGCUUGCAUAGUAUUUAGUUA	1.3 ± 0.036	0.0748 ± 0.015
UCCUGGUUGAGCUUGCAUAGUAUUUAGAAA	0.135 ± 0.024	0.00555 ± 0.0033
